From PubChem BioAssay
HP1b chromo inh = blocks HP1-beta chromodomain binding to methylated histone tails | AlphaScreen HP1-beta / biotin-H3K9me3 peptide binding | hit rate 0.56% among 390,000 | Potency, µM (doses to about 114 µM), for inactives: top-dose activity change, negative = inhibition, usual class: inhibitors; further: nearly all actives have a fitted effect of over 70% in size
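AlphaScreen: HP1-beta (50 nM) preformed 30 min with biotin-H3(1-18)K9me3 peptide (50 nM) in PBS pH 7.4, 0.01% Tween-20. Compound added for 30 min at RT, then streptavidin donor/nickel chelate acceptor beads (10 ug/mL) for 30 min.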
JMJD2A Tudor inh = JMJD2A Tudor domain (human) inhibition. AID 504339. hit rate 4.4% among 390,000. AlphaScreen JMJD2A-Tudor / H3K4me3 peptide binding. Potency, µM (series often up to 114 µM), inactives show top-dose activity change, negative = inhibition, hits mostly inhibitors. O75164; further: on the % scale 0 is the no-effect control and ±100 the full control effect; nearly all actives have a fitted effect of over 50% in size
G9a inh = G9a (human) methyltransferase inhibition. Q96KQ7. hit rate 8.8% among 350,000. Potency, µM (top dose mostly 102 µM), for the others: top-dose activity, negative = inhibition, usual class: inhibitors. AID 504332. G9a H3K9 monomethylation, AlphaScreen, 2 h; further: on the % scale 0 is the no-effect control and ±100 the full control effect; nearly all actives have a fitted effect of over 75% in size
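Readings reflect AlphaScreen signal from monomethyl-H3K9 antibody detection. HMT at 20 nM; substrate b-H3K9 500 nM; cofactor SAM 20 uM; 2 h RT reaction; compounds tested as titrations in qHTS with 15 min preincubation.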
BAZ2B inh = inhibitors of human BAZ2B bromodomain; Q9UIF8; AlphaScreen BAZ2B-H3K14Ac peptide displacement; Potency, µM (doses to about 114 µM), for the others: at the highest dose activity change, negative = inhibition, usual class: inhibitors; hit rate 4.4% among 360,000; further: on the % scale 0 is the no-effect control and ±100 the full control effect; nearly all actives have a fitted effect of over 60% in size
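Multi-concentration screen (max 110 uM) measuring displacement of acetylated histone H3 peptide from BAZ2B by AlphaScreen, using 50 nM protein, 50 nM peptide and 10 ug/mL streptavidin donor plus Ni-chelate acceptor beads.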
VDR inh = blocks the human vitamin D receptor; P11473; VDR-SRC2-3 peptide fluorescence polarization, 2 h; Potency, µM, without a hit: max response, negative = inhibition, hits mostly inhibitors; hit rate 0.93% among 400,000; AID 504847; further: on the % scale 0 is the no-effect control and ±100 the full control effect
Target sequence (P11473 whole entry, looked up): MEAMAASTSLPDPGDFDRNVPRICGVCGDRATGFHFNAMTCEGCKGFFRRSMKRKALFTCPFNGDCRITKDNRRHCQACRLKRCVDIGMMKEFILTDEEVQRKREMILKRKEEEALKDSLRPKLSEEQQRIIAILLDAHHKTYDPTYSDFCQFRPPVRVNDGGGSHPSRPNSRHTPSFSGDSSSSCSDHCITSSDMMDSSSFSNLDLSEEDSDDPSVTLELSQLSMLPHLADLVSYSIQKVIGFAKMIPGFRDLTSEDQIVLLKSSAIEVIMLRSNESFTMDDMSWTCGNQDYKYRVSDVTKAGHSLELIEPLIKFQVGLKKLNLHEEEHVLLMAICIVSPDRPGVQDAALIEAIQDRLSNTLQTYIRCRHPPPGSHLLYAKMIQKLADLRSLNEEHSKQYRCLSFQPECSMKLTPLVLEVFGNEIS
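VDR–SRC2-3 interaction, FP format. Cmpds 23 nl via pintool, brief spin, 2 h ambient incubation.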
PLK1 PBD inh = blocks phosphopeptide binding to human PLK1 polo-box domain; P53350; Plk1 PBD binding of FITC phosphopeptide, fluorescence polarization; Potency, µM, for the others: max response, negative = inhibition, hits mostly inhibitors; hit rate 2.8% among 360,000; AID 720504; further: series mostly up to about 57 µM; on the % scale 0 is the no-effect control and ±100 the full control effect; nearly all actives have a fitted effect of over 65% in size
The depositor's hits bear a star; [ ] = dose if it differs, or a comment. Hits are enriched below; roughly 11% of the tested compounds scored in any of these assays. The call rests on the fitted dose curve; in most records, active means well fitted curve in the direction sought with a large enough effect; inconclusive means small, poorly fitted or top-dose-only effect, or another doubt; inactive means no such curve, though single readings can be large; an effect the other way counts as inactive or inconclusive. Potency means the concentration at half of the fitted maximal effect.

How did CCN1C(=O)[C@H]2[C@H]3CN=C(SCC(=O)c4ccccc4)N3[C@@](C)(C(=O)OC)[C@H]2C1=O do in these assays?
HP1b chromo inh: 26%; JMJD2A Tudor inh: -13%; VDR inh: 45µM*; PLK1 PBD inh: inconclusive

How did Cc1nc2sc(C(c3ccccc3)N3CCN(C)CC3)c(O)n2n1 (stereo not given) do in these assays?
HP1b chromo inh: 22%; JMJD2A Tudor inh: -9%; G9a inh: -2%[59 µM]; BAZ2B inh: 3%; VDR inh: -18%; PLK1 PBD inh: -14%

What do the screens show for `CC[C@H](C)[C@H](NC(=O)[C@H](Cc1ccc(O)cc1)NC(=O)[C@H](Cc1cnc[nH]1)NC(=O)[C@H](CCCNC(=N)N)NC(=O)[C@H](CC(C)C)NC(=O)[C@H](C)NC(=O)[C@H](CO)NC(=O)[C@H](Cc1ccc(O)cc1)NC(=O)[C@H](Cc1ccc(O)cc1)NC(=O)[C@H](CCCNC(=N)N)NC(=O)[C@H](C)NC(=O)[C@H](CCSC)NC(=O)[C@H](CC(=O)O)NC(=O)[C@H](CCC(=O)O)NC(=O)[C@H](C)NC(=O)[C@@H]1CCCN1C(=O)[C@H](C)NC(=O)[C@H](CC(=O)O)NC(=O)[C@H](CCC(=O)O)NC(=O)CNC(=O)[C@@H]1CCCN1C(=O)[C@H](CC(N)=O)NC(=O)[C@H](CC(=O)O)NC(=O)[C@@H]1CCCN1C(=O)[C@H](CCCCN)NC(=O)[C@H](CO)NC(=O)[C@@H]1CCCN1C(=O)[C@@H](N)Cc1ccc(O)cc1)C(=O)N[C@@H](CC(N)=O)C(=O)N[C@@H](CC(C)C)C(=O)N[C@@H](CC(C)C)C(=O)N[C@H](C(=O)N[C@@H](CCCNC(=N)N)C(=O)N1CCC[C@H]1C(=O)N[C@@H](CCCNC(=N)N)C(=O)N[C@@H](Cc1ccc(O)cc1)C(N)=O)[C@@H](C)O`?
VDR inh: 1%

How did COc1ccc2oc(=O)c(C(=O)OCc3ccccc3)cc2c1 do in these assays?
HP1b chromo inh: 2%; JMJD2A Tudor inh: 6%; G9a inh: 28µM*; BAZ2B inh: -7%; VDR inh: -11%; PLK1 PBD inh: inconclusive

What do the screens show for `Clc1ccc2nc(CN3CCCc4ccccc43)cn2c1`?
HP1b chromo inh: -38%; JMJD2A Tudor inh: 50µM*; G9a inh: inconclusive; BAZ2B inh: 50µM*; VDR inh: -9%; PLK1 PBD inh: -3%

How did COc1ccccc1C(=O)N1CCN(c2cccc(Cl)c2)CC1 do in these assays?
HP1b chromo inh: -6%; JMJD2A Tudor inh: -30%[11.4 µM]; G9a inh: 14%[59 µM]; BAZ2B inh: -4%; VDR inh: -18%; PLK1 PBD inh: 24µM*

How did Cc1ccc(N(CC(=O)Nc2cccc(F)c2)S(=O)(=O)c2cccs2)cc1 do in these assays?
HP1b chromo inh: 6%; JMJD2A Tudor inh: -19%; G9a inh: 5%[59 µM]; VDR inh: -8%

What do the screens show for `CC(C)N1CCc2c(sc(NC(=O)c3ccc(S(=O)(=O)N4CCc5ccccc54)cc3)c2C(N)=O)C1`?
HP1b chromo inh: 3%; JMJD2A Tudor inh: inconclusive; G9a inh: 18µM*; BAZ2B inh: inconclusive; VDR inh: 9%; PLK1 PBD inh: 8%

Results for CC(=O)N1CCN(C(=S)NC(=O)c2ccc(S(=O)(=O)N3CCOCC3)cc2)CC1 ?
HP1b chromo inh: -27%; JMJD2A Tudor inh: 50µM*; G9a inh: inconclusive; BAZ2B inh: 50µM*; VDR inh: -19%; PLK1 PBD inh: -23%

What do the screens show for `CCc1ccccc1NC(=O)N1CCN(c2nnc(C)c3c(C)n(-c4ccccc4)nc23)CC1`?
HP1b chromo inh: 1%; JMJD2A Tudor inh: -9%; G9a inh: 12%[59 µM]; BAZ2B inh: -8%; VDR inh: -1%

Results for O=C(Nc1cccc(F)c1)C1CC(=O)N(c2ccc(Br)cc2)C1 (stereo not given) ?
HP1b chromo inh: 8%; JMJD2A Tudor inh: -19%[11.4 µM]; G9a inh: -38%; BAZ2B inh: -1%; VDR inh: -20%; PLK1 PBD inh: 30µM*

What do the screens show for `CC(=O)c1cccc(-n2c(CCC(=O)O)ccc2-c2ccc(C)cc2)c1`?
HP1b chromo inh: -13%; JMJD2A Tudor inh: -36%; G9a inh: 18%[2.33 µM]; BAZ2B inh: -27%; VDR inh: -24%; PLK1 PBD inh: 2%

What do the screens show for `CC12CCC(C(=O)Nc3ccc(Br)cn3)(OC1=O)C2(C)C` (stereo not given)?
HP1b chromo inh: 21%; JMJD2A Tudor inh: -1%; G9a inh: 0%; BAZ2B inh: 4%; VDR inh: 2%; PLK1 PBD inh: -2%

What do the screens show for `COc1cc(CN2CCCCC2C(=O)Nc2ccc(Oc3ccccc3)nc2)ccc1O` (stereo not given)?
HP1b chromo inh: 18%; JMJD2A Tudor inh: -28%; G9a inh: 5.6µM*; BAZ2B inh: -18%; VDR inh: -6%; PLK1 PBD inh: inconclusive

What do the screens show for `O=C(CCN1CCCCC1)Nn1c(=S)[nH]c2ccccc2c1=O`?
HP1b chromo inh: 16%; JMJD2A Tudor inh: 0.71µM*; G9a inh: inconclusive; BAZ2B inh: inconclusive; VDR inh: -12%; PLK1 PBD inh: -14%
